Several values for one entry are separate records, joined by “and”; a condition that tells them apart may be missing. Identical values can stand only once. The campaign covered roughly 5,500 compounds. About 2,000 (36%) were called active. About 18% were inconclusive and are not listed. No stated cut-off is given here; in the data, active means normalized growth mostly below about 0.91 (no sharp cut-off); inconclusive means no clear call, values can overlap the other calls; inactive means mostly above about 0.92. This is one part of the list.
Assay: chemical genetic growth profiling, strain panel (AID 1159580);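 further: tested at 20 µM; growth read once vehicle control cultures reached saturation at 30 °C; 1 = growth at the plate median or of vehicle wells; lower values mean less growth of the strain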
Settings: S. cerevisiae deletion strains, growth OD

Measured: normalized growth

Nc1nc2ncc(=O)[nH]c2c(=O)[nH]1
inactive: locus YAL013W, strain DEP1, hits give low values 1 | locus YAL021C, strain ccr4, hits give low values 0.978 | locus YAL026C, strain drs2, hits give low values 0.999 | locus YAL030W, strain snc1, hits give low values 0.98 | locus YBL061C, strain skt5, hits give low values 0.973 | locus YBR009C, strain hhf1, hits give low values 0.995 | locus YBR021W, strain FUR4, hits give low values 0.99 | locus YBR023C, strain chs3, hits give low values 0.979 | locus YBR171W, strain sec66, hits give low values 0.983 | locus YBR229C, strain ROT2, hits give low values 1 | locus YBR231C, strain swc5, hits give low values 0.989 | locus YBR279W, strain paf1, hits give low values 0.984 | locus YCL011C, strain gbp2, hits give low values 0.989 | locus YCL016C, strain dcc1, hits give low values 0.976 | locus YCL029C, strain bik1, hits give low values 0.989 | locus YCL061C, strain MRC1, hits give low values 0.977 | locus YCL069W, strain vba3, hits give low values 0.989 | locus YCR088W, strain abp1, hits give low values 0.972 | locus YDL005C, strain med2, hits give low values 0.965 | locus YDL035C, strain GPR1, hits give low values 1.01 | locus YDL040C, strain nat1, hits give low values 0.986 | locus YDL074C, strain BRE1, hits give low values 1.06 | locus YDL101C, strain DUN1, hits give low values 1 | locus YDL134C, strain PPH21, hits give low values 1 | locus YDL185W, strain tfp1, hits give low values 0.975 | locus YDL192W, strain arf1, hits give low values 0.989 | locus YDR001C, strain nth1, hits give low values 0.972 | locus YDR069C, strain doa4, hits give low values 1.01 | locus YDR101C, strain arx1, hits give low values 0.998 | locus YDR137W, strain rgp1, hits give low values 0.971 | locus YDR150W, strain NUM1, hits give low values 0.997 | locus YDR159W, strain sac3, hits give low values 0.973 | locus YDR162C, strain NBP2, hits give low values 1.01 | locus YDR195W, strain ref2 0.949 | locus YDR297W, strain sur2, hits give low values 0.982 | locus YDR318W, strain mcm21, hits give low values 0.993 | locus YDR334W, strain swr1, hits give low values 0.98 | locus YDR335W, strain msn5, hits give low values 0.978 | locus YDR388W, hits give low values 0.985 | locus YDR392W, strain spt3, hits give low values 0.927 | locus YDR502C, strain sam2, hits give low values 0.996 | locus YEL003W, strain gim4, hits give low values 0.981 | locus YEL037C, strain rad23, hits give low values 0.995 | locus YEL061C, strain CIN8 (second series), hits give low values 0.976 | locus YEL061C, strain CIN8, hits give low values 1 | locus YER015W, strain faa2, hits give low values 1 | locus YER016W, strain bim1, hits give low values 0.984 | locus YER110C, hits give low values 0.976 | locus YER111C, strain swi4, hits give low values 0.957 | locus YER155C, strain BEM2 (second series), hits give low values 0.985 | locus YER155C, strain BEM2, hits give low values 0.993 | locus YER167W, strain BCK2, hits give low values 0.994 | locus YFR010W, strain ubp6, hits give low values 0.977 | locus YGL078C, strain dbp3, hits give low values 0.976 | locus YGL086W, strain mad1, hits give low values 0.989 | locus YGL167C, strain pmr1, hits give low values 0.968 | locus YGL173C, strain kem1, hits give low values 0.981 | locus YGL227W, strain vid30, hits give low values 0.988 | locus YGL240W, strain doc1, hits give low values 1 | locus YGL248W, strain PDE1, hits give low values 1.01 | locus YGL253W, strain hxk2, hits give low values 0.976 | locus YGR078C, strain PAC10, hits give low values 1.03 | locus YGR135W, strain pre9, hits give low values 1.02 | locus YGR229C, strain SMI1, hits give low values 1.04 | locus YGR252W, strain gcn5, hits give low values 1.01 | locus YHR013C, strain ard1, hits give low values 0.946 | locus YHR027C, strain rpn1, hits give low values 0.98 | locus YHR030C, strain SLT2, hits give low values 1 and 0.966 | locus YHR079C, strain IRE1 (second series), hits give low values 0.997 | locus YHR079C, strain IRE1, hits give low values 0.967 | locus YHR094C, strain hxt1, hits give low values 0.965 | locus YHR129C, strain ARP1, hits give low values 1 | locus YHR142W, strain chs7, hits give low values 0.941 | locus YHR200W, strain rpn10, hits give low values 0.988 | locus YIL066C, strain RNR3, hits give low values 1.01 | locus YIL073C, strain SPO22, hits give low values 0.921 | locus YIL125W, strain kgd1, hits give low values 0.981 | locus YIR030C, strain dcg1, hits give low values 0.994 | locus YJL092W, strain hpr5, hits give low values 0.976 | locus YJL095W, strain BCK1 (second series), hits give low values 0.98 | locus YJL095W, strain BCK1, hits give low values 1.06 and 0.983 | locus YJL115W, strain asf1, hits give low values 0.977 | locus YJL129C, strain trk1, hits give low values 0.953 | locus YJL134W, strain LCB3, hits give low values 0.997 | locus YJL154C, strain vps35, hits give low values 0.971 | locus YJL164C, strain tpk1, hits give low values 0.979 | locus YJL166W, strain qcr8, hits give low values 0.982 | locus YJL168C, strain set2, hits give low values 0.988 | locus YJL187C, strain SWE1 (second series), hits give low values 0.999 | locus YJL187C, strain SWE1, hits give low values 0.976 | locus YJR043C, strain POL32, hits give low values 1.01 | locus YJR066W, strain TOR1, hits give low values 0.945
